Screening data: PubChem, National Center for Advancing Translational Sciences (NCATS)
Compounds with a hit are over-represented: about 12% of the library has one in this group of screens.
Shiga inhibitor = A qHTS for Small Molecule Inhibitors of Shiga Toxin; Vero cells, Shiga toxin protein synthesis inhibition reporter; inhibition, % at 38.7 µM; actives 9.2% (n = 290,000); in the data active means inhibition mostly above about 28%, no sharp cut-off; inactive means mostly below about 43%; further: 0% is about no effect
CHX counter = Cycloheximide Counterscreen for Small Molecule Inhibitors of Shiga Toxin. actives 12% (n = 300,000). cell reporter, cycloheximide protein synthesis inhibition counterscreen. max response, %; in the data active means max response mostly above about 13%, no sharp cut-off; inactive means mostly below about 14%; further: read at 38.3 µM for the half of the compounds with a filed dose; 0% is about no effect
NS1 inh = qHTS Assay for Inhibitors of Influenza NS1 Protein Function | Potency, µM (titrated, usually from 46.1 µM), inactives show at the highest dose activity, positive = more growth | actives 0.4% (n = 270,000); further: potency means the concentration at half of the fitted maximal effect; actives are rising curves; nearly all actives have a fitted effect of over 50% in size
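OD600 was taken as the measure of yeast growth restored by compound in an NS1-expressing S. cerevisiae strain. Cells had been washed out of glucose medium and diluted 1:100 into galactose -URA medium, pH 6.0.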
SARS PLpro yeast = qHTS of Yeast-based Assay for SARS-CoV PLP | S. cerevisiae expressing SARS-CoV PLpro, growth rescue | Potency, µM (top dose mostly 32.9 µM), for inactives: at the top dose activity, positive = growth rescue, usual class: activators | actives 0.19% (n = 330,000) | AID 485353, 2010; further: potency means the concentration at half of the fitted maximal effect; 0% is about no effect; nearly all actives have a fitted effect of over 55% in size
* hit, by the source's call; ? = inconclusive; . = no result given. Unless noted, the call rests on the fitted dose curve.

SMILES | Shiga inhibitor | CHX counter | NS1 inh | SARS PLpro yeast
Cc1ccc(C(=O)ONC(=O)c2ccc(Cl)cc2)cc1[N+](=O)[O-] | 34* | 21* | -45% | -5%
CC(C)(C)OC(=O)N[C@@H](Cc1ccccc1)C(=O)N1CCC(C(=O)N[C@@H](Cc2c[nH]c3ccccc23)C(=O)O)CC1 | -12 | -1 | -2% | 1%
C[N@@+]1(Cc2ccc(Cl)c(Cl)c2)CCC[C@@H]1c1ccc[n+](Cc2ccc(Cl)c(Cl)c2)c1 | . | . | -5% | .
O=C(CN(c1ccc(F)cc1)S(=O)(=O)c1ccc2c(c1)OCCO2)Nc1ccccc1 | 30 | 20* | 9% | 4%
COc1ccc([C@H]2[C@H](C(=O)C(C)(C)C)N3N=Cc4ccccc4C3C23C(=O)OC(C)(C)OC3=O)cc1 (stereo partly drawn) | -8 | -4 | 7% | -7%
O=C(O)CSCCc1ccccc1 | . | . | 0% | .
O=C(Nc1ccc(N2CCOCC2)cc1)c1ccc([N+](=O)[O-])cc1 | 85* | 28* | . | 2%
Clc1ccccc1/C=C\c1ccnc2ccccc12 | . | . | -19% | .
CCCCC1CN2CCc3c([nH]c4ccccc34)C2(C)C1 (stereo not drawn) | -11 | -3 | 11% | 1%
O=C(Nc1nc2cc3c(cc2s1)OCCO3)c1ccncc1 | 121* | 33* | 2% | -6%
COc1ccc(Nc2nc(N)c3ccccc3n2)c(OC)c1 | 45* | 34* | -13% | -6%
c1ccc2c(c1)oc1c(Nc3ccc4c(c3)OCO4)ncnc12 | 100* | 45* | 0% | 0%
O=C(COC(=O)CNS(=O)(=O)c1ccc(F)c(F)c1F)NCCc1ccccc1 | 49* | 46* | 16% | -1%
O=C(Nc1ccc(Cl)cc1)N1N=CCC1c1ccccc1 (stereo not drawn) | 23 | 20* | -3% | -8%
CC(C)Cc1ccc(C(C)C(N)=NCCc2ccccc2)cc1 (stereo not drawn) | -8 | 7 | -3% | -3%
COc1ccccc1C(=O)NNC(=O)c1ccccc1F | 58* | 47* | -2% | -35%
CCCc1cc(C(=O)Nc2cc(Br)ccc2O)no1 | 57* | 22* | -41% | -4%
Cn1c(=O)[nH]c(=O)c2c1nc(NCCCO)n2Cc1ccc(F)cc1 | 79* | 16 | 1% | 2%
Cc1ccc(CNC(=O)CSc2nc3ccsc3c(=O)n2Cc2ccccn2)cc1 | 22 | 1 | . | -1%
Cc1nc(CC(=O)c2ccc(O)cc2O)cs1 | 30 | 12 | -1% | 10%
CC(C)c1ccc(-c2nnc(SCC(=O)NC3CC3)n2C)cc1 | 37* | 13* | 12% | 6%
O=C(CSC1=N/C(=C/c2ccco2)C(=O)N1c1ccc(OC(F)F)cc1)NC1CCS(=O)(=O)C1 (stereo not drawn) | 24* | 17 | . | -1%
CCOC(=O)CN(C)C(=O)CCc1nnc(-c2ccc(-c3ccccc3)cc2)o1 | 35 | 13* | -33% | -4%
Cc1nnc(SCC(=O)NC(=O)NCc2ccco2)n1Cc1ccccc1 | -10 | -3 | 5% | 5%
Cn1cccc1-c1nc2ccc(NC(=O)c3ccc([N+](=O)[O-])cc3)cc2[nH]1 | -17 | -2 | 7% | 9%
SMILES | Shiga inhibitor | CHX counter | NS1 inh | SARS PLpro yeast
CCOC(=O)c1c(NC(=O)CN2CCN(C(=O)c3ccco3)CC2)sc(C)c1C | -5 | -4 | 8% | 2%
OC(CCN1CCOCC1)c1ccccc1 (stereo not drawn) | -6 | -1 | 11% | -6%
Cc1ccccc1NC(=O)C1Cc2ccccc2C(=O)O1 (stereo not drawn) | 17 | 14* | 6% | 4%
CCOc1ccc(NC(=O)CSc2nnnn2-c2ccc(C(N)=O)cc2)cc1 | -5 | 13 | 3% | 1%
C=CCNCCCCOc1ccc(OCc2ccccc2)cc1 | 60* | 48* | 0% | -1%
CCOc1ccc(NC(=O)Nc2ccccc2SC)cc1 | 66* | 33* | -6% | -1%
CCN1C(=O)/C(=C/C=C2/CCCN2C)OC1=S | 46* | 28* | -6% | 2%
O=C(CC1Sc2ccccc2NC1=O)c1ccc(Br)cc1 (stereo not drawn) | 58* | 38* | 29% | -2%
Nc1cccc2c(=O)[nH]ccc12 | 1 | -3 | . | .
CCCc1cc(C(=O)Nc2cccc([N+](=O)[O-])c2)cs1 | 104* | 65* | -88% | -13%
O=C(COC(=O)c1ccccn1)Nc1cccnc1Cl | . | . | . | -1%
C/C(N)=C(/C#N)C(=O)CSc1nnc(Nc2ccccc2)s1 | 139* | 42* | . | 3%
Clc1ccccc1CSc1nc2ccncc2[nH]1 | 66 | 21* | -4% | -9%
Clc1ccccc1N=C1SCCS1 | 29 | 11 | 2% | 2%
CCOC(=O)C1CCCN(C(=O)CN2C(=O)c3ccccc3C2=O)C1 (stereo not drawn) | -3 | -2 | 14% | 8%
Cc1[nH]c2ccccc2c1/C=C(\C#N)C(=O)NCC1CCCO1 (stereo not drawn) | 16 | 18* | -1% | 0%
Cc1nn(-c2cccc(Cl)c2)nc1C(=O)O | 21 | 9 | 6% | -5%
O=C(COC(=O)/C=C/c1ccc2c(c1)OCO2)Nc1ccccc1 | 93* | 40* | . | 0%
Cc1ccc2nc(NC(=O)c3ccccn3)sc2c1 | -11 | -7 | . | 15%
CN(C)c1ccc(NC(=O)CCN2C(=O)c3cccc([N+](=O)[O-])c3C2=O)cc1 | 23 | 16* | -4% | -6%
C=CCNCCCOc1ccc(C)cc1Br | 65* | 27* | 0% | -12%
CCOC(=O)Nc1ccc(S(=O)(=O)NCc2ccccc2)cc1 | -7 | -3 | -19% | 8%
CN(C)S(=O)(=O)N1CCCC(C(=O)c2ccc(C(F)(F)F)cc2)C1 (stereo not drawn) | -8 | -2 | 0% | 1%
Cc1cc(C(=O)CN2CCC(C)CC2)c(C)n1-c1ccccc1F | -5 | 2 | -5% | 28%
Cc1ccc(-c2nnc3c4ccccc4c(C)nn23)cc1NC(=O)c1ccco1 | . | . | 1% | .
SMILES | Shiga inhibitor | CHX counter | NS1 inh | SARS PLpro yeast
O=C(Nc1cccc(Cl)c1)NC1CC2CCC(C1)N2Cc1ccco1 (stereo not drawn) | -6 | 5 | . | -2%
COc1ccc(OC)c(N=c2oc3c(OC)cccc3cc2C(=O)NCc2ccco2)c1 | 54 | -1 | 4% | 2%
CN(Cc1ccccc1)C1CCCN(C(=O)c2ccc(Cl)s2)C1 (stereo not drawn) | -9 | 8 | -1% | 20%
CC(=O)Nc1c(C(=O)O)oc2ccccc12 | 41 | 24* | -1% | 1%
O=C(O)C(CCCCNS(=O)(=O)c1ccc(F)cc1)NS(=O)(=O)c1ccc(F)cc1 (stereo not drawn) | -1 | -6 | 2% | 4%
Cc1cc(C)n2nc(C(=O)OCC(=O)N3CC(C)CC(C)C3)nc2n1 (stereo not drawn) | . | . | . | 0%
Cc1cc(OCc2cc(C(=O)N(Cc3nccn3C)C(C)C)no2)cc(C)c1Cl | 55* | 26* | -17% | 2%
CCCN(CC(=O)Nc1cc(Cl)ccc1Cl)C(=O)c1ccc(N2CCCC2=O)cc1 | . | . | . | 0%
